Data as given in PubChem BioAssay AID1159580 (chemical genetic matrix, 2015).
Out of some 5,500 compounds screened, about 2,000 (36%) were called active. About 18% were inconclusive and are not listed. Cut-off read from the data, not from the text of the source: active = normalized growth mostly below about 0.91 (no sharp cut-off); inconclusive = no clear call, values can overlap the other calls; inactive = mostly above about 0.92. The list shows a part of the results.

Experiment: chemical genetic growth profiling, strain panel (AID 1159580);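 note: tested at 20 µM; growth read once vehicle control cultures reached saturation at 30 °C; 1 = growth at the plate median or of vehicle wells; lower values mean less growth of the strain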
Details: growth OD

Measured: normalized growth

C[n+]1ccccc1/C=N/O
inactive: S. cerevisiae deletion strains, locus YJR066W, strain TOR1, active compounds read low 0.986 | S. cerevisiae deletion strains, locus YKL009W, strain mrt4, active compounds read low 1.03 | S. cerevisiae deletion strains, locus YKL068W, active compounds read low 1.01 | S. cerevisiae deletion strains, locus YKL085W, strain MDH1 (second series), active compounds read low 1 | S. cerevisiae deletion strains, locus YKL085W, strain MDH1, active compounds read low 1 | S. cerevisiae deletion strains, locus YKL160W, strain elf1, active compounds read low 0.997 | S. cerevisiae deletion strains, locus YKL190W, strain CNB1, active compounds read low 1.01 | S. cerevisiae deletion strains, locus YKR001C, strain vps1, active compounds read low 0.989 | S. cerevisiae deletion strains, locus YKR026C, strain gcn3, active compounds read low 1.01 | S. cerevisiae deletion strains, locus YKR091W, strain srl3, active compounds read low 0.993 | S. cerevisiae deletion strains, locus YLL001W, strain dnm1, active compounds read low 0.973 | S. cerevisiae deletion strains, locus YLL026W, active compounds read low 0.996 | S. cerevisiae deletion strains, locus YLL041C, strain sdh2, active compounds read low 0.985 | S. cerevisiae deletion strains, locus YLR027C, strain aat2, active compounds read low 1.01 | S. cerevisiae deletion strains, locus YLR039C, strain RIC1, active compounds read low 1.01 | S. cerevisiae deletion strains, locus YLR058C, strain SHM2, active compounds read low 1.01 | S. cerevisiae deletion strains, locus YLR102C, strain apc9, active compounds read low 0.994 | S. cerevisiae deletion strains, locus YLR113W, strain HOG1, active compounds read low 0.999 | S. cerevisiae deletion strains, locus YLR221C, strain rsa3, active compounds read low 1.02 | S. cerevisiae deletion strains, locus YLR258W, strain gsy2, active compounds read low 0.991 | S. cerevisiae deletion strains, locus YLR262C, strain YPT6 (second series), active compounds read low 1.02 | S. cerevisiae deletion strains, locus YLR262C, strain YPT6, active compounds read low 1 | S. cerevisiae deletion strains, locus YLR268W, strain sec22, active compounds read low 0.998 | S. cerevisiae deletion strains, locus YLR320W, strain mms22, active compounds read low 0.981 | S. cerevisiae deletion strains, locus YLR330W, strain CHS5, active compounds read low 1.01 | S. cerevisiae deletion strains, locus YLR342W, strain FKS1 (second series), active compounds read low 1 | S. cerevisiae deletion strains, locus YLR342W, strain FKS1, active compounds read low 1.02 | S. cerevisiae deletion strains, locus YLR357W, strain rsc2, active compounds read low 0.958 | S. cerevisiae deletion strains, locus YLR370C, strain arc18, active compounds read low 1.01 | S. cerevisiae deletion strains, locus YLR371W, strain rom2, active compounds read low 0.993 | S. cerevisiae deletion strains, locus YLR384C, strain iki3, active compounds read low 1 | S. cerevisiae deletion strains, locus YLR418C, strain cdc73, active compounds read low 0.983 | S. cerevisiae deletion strains, locus YML016C, strain PPZ1, active compounds read low 1.01 | S. cerevisiae deletion strains, locus YML032C, strain rad52, active compounds read low 0.989 | S. cerevisiae deletion strains, locus YML120C, strain ndi1, active compounds read low 1.02 | S. cerevisiae deletion strains, locus YML124C, strain tub3, active compounds read low 1 | S. cerevisiae deletion strains, locus YMR058W, strain fet3, active compounds read low 1.01 | S. cerevisiae deletion strains, locus YMR078C, strain ctf18, active compounds read low 0.993 | S. cerevisiae deletion strains, locus YMR125W, strain sto1, active compounds read low 1 | S. cerevisiae deletion strains, locus YMR129W, active compounds read low 0.998 | S. cerevisiae deletion strains, locus YMR205C, strain PFK2, active compounds read low 1.01 | S. cerevisiae deletion strains, locus YMR223W, strain ubp8, active compounds read low 1.01 | S. cerevisiae deletion strains, locus YMR231W, strain pep5, active compounds read low 0.996 | S. cerevisiae deletion strains, locus YMR307W, strain GAS1, active compounds read low 0.992 | S. cerevisiae deletion strains, locus YNL067W, strain RPL9B, active compounds read low 1 | S. cerevisiae deletion strains, locus YNL071W, strain lat1, active compounds read low 1.01 | S. cerevisiae deletion strains, locus YNL128W, strain TEP1, active compounds read low 1.02 | S. cerevisiae deletion strains, locus YNL153C, strain GIM3, active compounds read low 1.01 | S. cerevisiae deletion strains, locus YNL183C, strain NPR1, active compounds read low 0.924 | S. cerevisiae deletion strains, locus YNL209W, strain ssb2, active compounds read low 1.02 | S. cerevisiae deletion strains, locus YNL233W, strain BNI4, active compounds read low 0.999 | S. cerevisiae deletion strains, locus YNL248C, strain rpa49, active compounds read low 0.978 | S. cerevisiae deletion strains, locus YNL250W, strain rad50, active compounds read low 1.01 | S. cerevisiae deletion strains, locus YNL271C, strain bni1, active compounds read low 1.01 | S. cerevisiae deletion strains, locus YNL298W, strain CLA4, active compounds read low 1.01 | S. cerevisiae deletion strains, locus YNL307C, strain MCK1, active compounds read low 0.992 | S. cerevisiae deletion strains, locus YNL322C, strain KRE1 (second series), active compounds read low 0.991 | S. cerevisiae deletion strains, locus YNR049C, strain mso1, active compounds read low 1.01 | S. cerevisiae deletion strains, locus YNR052C, strain pop2, active compounds read low 1 | S. cerevisiae deletion strains, locus YOL006C, strain TOP1, active compounds read low 1.01 | S. cerevisiae deletion strains, locus YOL012C, strain htz1 1.12 | S. cerevisiae deletion strains, locus YOL147C, strain pex11, active compounds read low 1 | S. cerevisiae deletion strains, locus YOR001W, strain rrp6, active compounds read low 0.992 | S. cerevisiae deletion strains, locus YOR061W, strain CKA2, active compounds read low 1.01 | S. cerevisiae deletion strains, locus YOR069W, strain VPS5, active compounds read low 1.01 | S. cerevisiae deletion strains, locus YOR070C, strain gyp1, active compounds read low 1 | S. cerevisiae deletion strains, locus YOR080W, strain dia2, active compounds read low 1 | S. cerevisiae deletion strains, locus YOR083W, strain WHI5, active compounds read low 0.948 | S. cerevisiae deletion strains, locus YOR106W, strain vam3, active compounds read low 0.995 | S. cerevisiae deletion strains, locus YOR136W, strain idh2, active compounds read low 0.993 | S. cerevisiae deletion strains, locus YOR144C, strain elg1, active compounds read low 0.994 | S. cerevisiae deletion strains, locus YOR184W, strain ser1, active compounds read low 0.985 | S. cerevisiae deletion strains, locus YOR231W, strain MKK1, active compounds read low 1.02 | S. cerevisiae deletion strains, locus YOR265W, strain rbl2, active compounds read low 1 | S. cerevisiae deletion strains, locus YOR270C, strain vph1, active compounds read low 1.04 | S. cerevisiae deletion strains, locus YOR290C, strain snf2, active compounds read low 1.03 | S. cerevisiae deletion strains, locus YOR316C, strain cot1, active compounds read low 1 | S. cerevisiae deletion strains, locus YPL051W, strain arl3, active compounds read low 1.02 | S. cerevisiae deletion strains, locus YPL055C, strain LGE1, active compounds read low 1.04 | S. cerevisiae deletion strains, locus YPL078C, strain atp4, active compounds read low 0.992 | S. cerevisiae deletion strains, locus YPL106C, strain sse1, active compounds read low 0.99 | S. cerevisiae deletion strains, locus YPL240C, strain hsp82, active compounds read low 1 | S. cerevisiae deletion strains, locus YPL256C, strain CLN2, active compounds read low 1.01 | S. cerevisiae deletion strains, locus YPR119W, strain clb2, active compounds read low 0.998 | S. cerevisiae deletion strains, locus YPR141C, strain kar3, active compounds read low 0.997 | S. cerevisiae deletion strains, locus YPR163C, strain tif3, active compounds read low 1.01 | S. cerevisiae deletion strains, locus YPR167C, strain met16, active compounds read low 0.992 | S. cerevisiae deletion strains, strain wtn01, active compounds read low 0.993 | S. cerevisiae strains, strain wild type, active compounds read low 1.01
